Hits are enriched below; roughly 10% of the tested compounds scored in any of these assays.
p97 inhibitor: inhibitors of human p97 ATPase; P55072; recombinant p97 ATPase, Kinase-Glo ATP luminescence, 3 h; inhibition, % at 8 µM; 220,000 compounds, 0.42% hits; in the data active means inhibition above about 15%
Target sequence (P55072 whole entry, looked up): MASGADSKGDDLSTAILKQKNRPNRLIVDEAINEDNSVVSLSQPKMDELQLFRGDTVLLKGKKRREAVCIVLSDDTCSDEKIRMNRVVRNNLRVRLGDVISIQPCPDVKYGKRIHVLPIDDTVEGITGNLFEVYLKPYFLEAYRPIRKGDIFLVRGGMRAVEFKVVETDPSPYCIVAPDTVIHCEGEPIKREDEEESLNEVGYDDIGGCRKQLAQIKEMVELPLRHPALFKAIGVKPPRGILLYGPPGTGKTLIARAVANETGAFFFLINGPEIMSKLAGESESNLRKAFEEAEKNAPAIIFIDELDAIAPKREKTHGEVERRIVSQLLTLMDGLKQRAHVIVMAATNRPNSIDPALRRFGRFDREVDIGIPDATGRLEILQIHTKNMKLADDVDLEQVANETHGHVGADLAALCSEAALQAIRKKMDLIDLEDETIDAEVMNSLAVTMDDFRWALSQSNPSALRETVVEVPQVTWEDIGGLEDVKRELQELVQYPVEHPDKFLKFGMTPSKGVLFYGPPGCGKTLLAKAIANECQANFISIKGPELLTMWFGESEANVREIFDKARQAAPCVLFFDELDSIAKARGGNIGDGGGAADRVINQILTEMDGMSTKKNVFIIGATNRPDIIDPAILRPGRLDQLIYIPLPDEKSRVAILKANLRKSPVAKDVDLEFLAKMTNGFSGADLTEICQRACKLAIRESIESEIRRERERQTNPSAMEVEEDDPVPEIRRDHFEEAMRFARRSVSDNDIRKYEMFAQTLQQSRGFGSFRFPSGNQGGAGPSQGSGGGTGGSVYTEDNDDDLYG
ROMK primary: human ROMK K+ channel modulation, primary screen; AID 1918; Tet-inducible ROMK, thallium flux fluorescence; actives lie on both sides; B-score at 10 µM; 130,000 compounds, 2% hits; P48048;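 active means signal ratio slope over the read window, or its plate-corrected B-score, at least 3 SD from the plate mean, either direction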;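 further: B-score of the F/F0 ratio slope over 7 to 12 s after thallium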
L major viab: reduces viability of Leishmania major promastigotes | 200,000 compounds, 9% hits | inhibition, % at 10 µM | AID 1063 | resazurin fluorescence viability; in the data active means inhibition above about 50%;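 further: promastigotes grown with compound for 44 hours at 28 °C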
PTEN del growth: growth suppressors of cells with PTEN tumor suppressor deletion. HCT116 PTEN-null viability, CellTiter-Glo, 60 h; stronger effect = lower value. 140,000 compounds, 1.2% hits. viability, % at 10 µM. AID 827;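 active means viability at or below a set limit, 4 SD under the median of all tested compounds, cut at about 3.7% in these data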;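 further: PTEN knockout HCT116 line with beta catenin targeted HCT116 as companion control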
INS promoter inh: TRM-6 insulin promoter activity inhibition; inhibition, % at 2 µM; 130,000 compounds, 0.9% hits; TRM-6 cells (human fetal islet line), insulin promoter-eGFP reporter, imaging; reporter expression induced with tamoxifen;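 active means inhibition above the mean plus 3 SD, with well images judged a real hit on visual review, cut at about 60% in these data, passing the limit was not always enough; inconclusive means inhibition over the cutoff but images rejected on review; inactive means inhibition not above the cutoff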
HCT116 bCat-KO: beta-catenin-lacking colon tumor cell growth suppression; 140,000 compounds, 1.5% hits; HCT116 beta-catenin knockout viability, CellTiter-Glo, 60 h; stronger effect = lower value; AID 818; viability, % at 10 µM;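 active means viability at or under a set limit, the compound median less 4 SD, cut at about 6% in these data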
Each line names hits and unclear results; the compound was inactive in the other large screens.

CCCCCC1CC(CC#CCN2CCOCC2)C(=O)O1 (stereo unspecified)	none
Cc1ccc(C2C3=C(CC(C)(C)CC3=O)Nc3onc(C)c32)cc1 (stereo unspecified)	L major viab 53
COc1ccc(/C=N/Nc2nccnc2Cl)cc1	INS promoter inh 83
CCn1cc(C(=O)NCCCN2CC(C)CC(C)C2)c(=O)c2cc(S(=O)(=O)N(C)C)ccc21 (stereo unspecified)	none (no result: ROMK primary, INS promoter inh)
Cc1ccc(NC(=O)CSc2nnc3ccccn23)cc1S(=O)(=O)N1CCOCC1	none (no result: PTEN del growth, INS promoter inh, HCT116 bCat-KO)
CCN(CC)c1ccc(/C=N/Nc2nc3ccccc3[nH]2)cc1	L major viab 100.0, PTEN del growth 1.6, HCT116 bCat-KO 2.8
COC1=C(Nc2ccc(C)cc2)C(=O)c2ccccc2C1=O	none
CCN1CCc2c(C#N)c(NCc3ccccc3)nc(N(CC)CC)c2C1	L major viab 98 (no result: INS promoter inh)
O=C(Nc1cccc(S(=O)(=O)N2CCCCCC2)c1)c1cc(=O)c2ccccc2o1	none (no result: PTEN del growth, INS promoter inh, HCT116 bCat-KO)
Cc1ccccc1Cn1cccc1/C=C1/C(=N)N2C=CSC2=NC1=O	none (no result: INS promoter inh)
NC(=O)c1ccc(SCC(=O)NC2CCCCC2)c([N+](=O)[O-])c1	none (no result: PTEN del growth, HCT116 bCat-KO)
COCCNCCOc1ccccc1-c1ccccc1	L major viab 85
C=CCn1c(SCc2csc(-c3ccc(C)cc3)n2)nnc1-c1ccccc1OC	L major viab 100 (no result: ROMK primary, INS promoter inh)
CN(C)S(=O)(=O)c1ccc(NC(=S)NC(=O)c2ccc(Br)o2)cc1	ROMK primary 2.43 (no result: PTEN del growth, HCT116 bCat-KO)
CCOC(=O)COc1ccc(/C=C/[N+](=O)[O-])c(OCC(=O)OCC)c1	L major viab 100, PTEN del growth 1.9, HCT116 bCat-KO 4.0 (no result: INS promoter inh)
COc1cc(-c2nnc3n(CCc4ccccc4)c(=O)c4ccccc4n23)cc(OC)c1OC	L major viab 72 (no result: ROMK primary)
Cc1cc(OCC(O)CN2CCN(CCO)CC2)ccc1C(C)C (stereo unspecified)	L major viab 89
CCOC(=O)C1CCCN(C(=O)CN2C(=O)/C(=C/c3ccc(OC)cc3)Oc3ccccc32)C1 (stereo unspecified)	L major viab 74
Cc1ccccc1-n1c(C)cc(/C=C2/C(=N)N3C(c4ccccc4)=CSC3=NC2=O)c1C	none (no result: ROMK primary, INS promoter inh)
CC(=O)NC(c1ccccc1)c1c(O)ccc2ccccc12 (stereo unspecified)	none (no result: PTEN del growth, INS promoter inh, HCT116 bCat-KO)
CC1(C)Nc2ccccc2N(Cc2ccc([N+](=O)[O-])cc2)C1=O	none (no result: PTEN del growth, INS promoter inh, HCT116 bCat-KO)
COc1cc(CNn2nnnc2N)cc(Br)c1OCc1c(Cl)cccc1Cl	L major viab 94
Cc1c(S(=O)(=O)N2CCOCC2)c(=O)n(C)c(=O)n1C	none (no result: ROMK primary, INS promoter inh)
Cc1cc(C(=O)OCC(=O)Nc2ccc(S(=O)(=O)N3CCOCC3)cc2)c(C)o1	none
COc1ccccc1OCCCCNCCO	none (no result: ROMK primary)
C=CCNCCOc1c(C)cc(C)cc1Cl	none
O=C(COC(=O)CCSc1ccccc1)Nc1ccc(F)cc1Cl	L major viab 53
NC(=S)N/N=C/c1ccc(-c2cc(Cl)ccc2Cl)o1	L major viab 100
COc1cccc2sc(Nc3nnc(-c4ccccc4Cl)o3)nc12	L major viab 97 (no result: ROMK primary, INS promoter inh)
CCCOC(=O)c1ccc(Oc2c(-c3ccc(O)cc3O)n[nH]c2C)cc1	none
O=C(CSc1cccc2cccc(Cl)c12)OCC(=O)N1CCN(C(=O)c2ccco2)CC1	L major viab 53
CC(C(=O)N1CCOCC1)c1ccc([N+](=O)[O-])cc1 (stereo unspecified)	L major viab 55 (no result: ROMK primary)
CCC(c1nc2ccccc2c(=O)n1CCN1CCOCC1)N1C(=O)c2ccccc2C1=O (stereo unspecified)	INS promoter inh 66
O=C(Nc1cc(Cl)cc(Cl)c1)N1CCCC1	none (no result: ROMK primary, L major viab, PTEN del growth, INS promoter inh, HCT116 bCat-KO)
O=C(CN(C(=O)c1cccc([N+](=O)[O-])c1)C1CCCCC1)Nc1ccc(Cl)c([N+](=O)[O-])c1	L major viab 70
COC(=O)COc1cccc(NC(=O)COc2ccccc2)c1	L major viab 91 (no result: ROMK primary)
Cc1nnc(SCc2nnc(-c3cccs3)o2)n1Cc1ccccc1	none (no result: PTEN del growth, INS promoter inh, HCT116 bCat-KO)
CCCCN1CCc2c1nc1ccc(Br)cc1c2N	L major viab 101, INS promoter inh 87 (no result: ROMK primary)
Cc1cc(C(=O)N/N=C/c2cc([N+](=O)[O-])ccc2O)c2ccccc2n1	PTEN del growth 3.0 (no result: ROMK primary)
Cc1ccc(C(=O)/C=C/c2ccc(Br)cc2)o1	L major viab 79, PTEN del growth 1.4, HCT116 bCat-KO 2.2 (no result: ROMK primary)
N#Cc1ccccc1S(=O)(=O)Nc1ccc2c(c1)C(=O)OC2	none (no result: L major viab, PTEN del growth, INS promoter inh, HCT116 bCat-KO)
O=C(N/N=C/c1ccccc1[N+](=O)[O-])c1ccc(COc2ccccc2-c2ccccc2)cc1	none (no result: ROMK primary, INS promoter inh)
Cc1ccc(S(=O)(=O)NCC(c2cccnc2)N2CCOCC2)cc1 (stereo unspecified)	none (no result: PTEN del growth, HCT116 bCat-KO)
O=C(NCc1ccco1)c1cc([N+](=O)[O-])ccc1Cl	none (no result: PTEN del growth, INS promoter inh, HCT116 bCat-KO)
Cc1cccc(C)c1N1CCN(C(=O)Cn2cncn2)CC1	none (no result: PTEN del growth, INS promoter inh, HCT116 bCat-KO)
O=C1C2C(C(=O)N1Cc1cccnc1)C1C=CC2C12CC2 (stereo unspecified)	none (no result: ROMK primary)
O=C(COC(=O)CNS(=O)(=O)c1cccc(Br)c1)NC(=O)Nc1ccc2c(c1)OCCO2	none
Fc1ccc(/C=N/n2cnn(Cc3ccccc3Cl)c2=S)cc1	none (no result: PTEN del growth, INS promoter inh, HCT116 bCat-KO)
Fc1ccc(-n2cc(CNCCc3ccncc3)c(-c3ccccc3Cl)n2)cc1	L major viab 64.0 (no result: PTEN del growth, HCT116 bCat-KO)
CC1CN(C(=O)Nc2ccc3snnc3c2)c2ccccc21 (stereo unspecified)	L major viab 51.1 (no result: ROMK primary, INS promoter inh)
CC(C)c1ccc(-n2cccc2/C=C2/C(=N)N3C=CSC3=NC2=O)cc1	L major viab 98
CCCc1ccc(-c2cc(C(=O)Nc3ccc([N+](=O)[O-])cn3)c3ccccc3n2)cc1	L major viab 76 (no result: ROMK primary, INS promoter inh)
O=C(NCCc1nnc2ccc(NCc3ccccc3Cl)nn12)c1ccccc1	none (no result: PTEN del growth, HCT116 bCat-KO)
CC1(C)NC(=O)N(CCOCCOc2c(Cl)cc(Cl)cc2Cl)C1=O	none (no result: ROMK primary)
O=C1c2ccccc2-c2onc3ccc(NCCCn4ccnc4)c1c23	L major viab 100.1
CC(=O)Nc1ccc2c(c1)C(C)(C)C(C)N2C (stereo unspecified)	L major viab 94 (no result: PTEN del growth, HCT116 bCat-KO)
CCOC(=O)c1cc(-c2ccc(C)cc2)nc2nc(SC)[nH]c(=O)c12	L major viab 56
CCS(=O)(=O)N1CCC(C(=O)NCc2ccco2)CC1	none (no result: ROMK primary, INS promoter inh)
CC(C)CC(=O)Nc1cccc(-c2nc3ccccc3[nH]2)c1	none (no result: ROMK primary, L major viab, PTEN del growth, INS promoter inh, HCT116 bCat-KO)
CCOC(=O)c1ccc(NC(=S)Nc2ccc(C)cc2)cc1	none (no result: PTEN del growth, INS promoter inh, HCT116 bCat-KO)
COc1ccc(-c2nnc(SCc3nc4ccccc4s3)n2C(C)C)cc1	L major viab 84
CC1CCN(CCCNC(=O)c2cc3c(Cl)nc4ccccc4c3s2)CC1	L major viab 100 (no result: PTEN del growth, INS promoter inh, HCT116 bCat-KO)
CCOC(=O)N1CCN(C(=O)COc2cccc3c2CCN(Cc2ccccc2C)C3=O)CC1	none (no result: ROMK primary, INS promoter inh)
C#CCn1c(-c2cccs2)nc2ccccc21	INS promoter inh 92.6 (no result: PTEN del growth, HCT116 bCat-KO)
C=CCN1C(=O)/C(=C\c2ccc(Oc3nc(N4CCOCC4)nc(N4CCOCC4)n3)c(OC)c2)SC1=S	L major viab 54 (no result: PTEN del growth, HCT116 bCat-KO)
c1ccc(CCCNCC2COc3ccccc3O2)cc1 (stereo unspecified)	L major viab 91 (no result: PTEN del growth, INS promoter inh, HCT116 bCat-KO)
Cc1ccc(CSc2nc3ccccc3c(=O)n2Cc2ccco2)cc1	L major viab 62 (no result: ROMK primary)
Cc1ccccc1Nc1c(N)c(=O)oc2ccccc12	none (no result: ROMK primary)
O=C(O)CC(=O)Nc1cc(Cl)ccc1O	none
Cc1ccc(-c2[nH]nc3c2C(c2cccnc2)C(C#N)=C(N)O3)cc1 (stereo unspecified)	L major viab 71 (no result: ROMK primary, INS promoter inh)
